In PubChem BioAssay AID771 (SRMLSC, 2007):
In all, about 3,300 compounds went through this assay and about 55 (2%) were called active. This is one part of a sample in which actives are shown more often than they occur.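 Rule for the calls: active = growth inhibition above 90%, meaning viable cell count by imaging cut by more than 90% versus vehicle controls; inactive = growth inhibition below 90%.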

Test: HT29 colon tumor cell growth inhibition, primary screen, imaging, high content imaging, 48 h, CellTiter-Glo (AID 771);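 for condensed nuclei: condensed means Hoechst nuclear area under control median minus 1.5 SD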
Conditions: HCS imaging cell count, at 10 µM, stronger effect = higher value; for condensed nuclei: measured here: percent cells with condensed nuclei
[1] = measured here: ATP CellTiter-Glo viability inhibition

Structure (SMILES) | growth inhibition | condensed nuclei | growth inhibition [1]
O=C(NCCCn1ccnc1)c1cccnc1 | -11.4% (inactive) | 2.67% | -30.1%
COc1cccc(N2CCN(c3ncnc4c3[nH]c3ccc(F)cc34)CC2C)c1 (configuration not stated) | 91.7% (active) | 4.17% | 89.4%
O=C1[C@@H]2[C@H](C(=O)N1O)[C@H]1C=C[C@@H]2C1 | 1.8% (inactive) | 1.79% | -19.1%
Cc1c(=O)n(OCc2c(F)cccc2F)c2ccccc2[n+]1[O-] | 7.92% (inactive) | 2.94% | 2.47%
CC(C)CNC(=O)c1c(N)n(/N=C/c2ccccn2)c2nc3ccccc3nc12 | -40% (inactive) | 2.54% | -5.64%
C/C(=N/n1cnnc1)c1cccnc1 | -50.9% (inactive) | 2.16% | -4.47%
CC1(C)Cc2c(C#N)c(SCC(=O)c3ccccc3)nc(N3CCOCC3)c2CS1 | 83.5% (inactive) | 17.6% | 76.7%
COC(=O)c1[nH]c2cc(OC)ccc2c1NC(=O)CN1CCN(c2cccc(C)c2)C(C)C1 (configuration not stated) | 92.4% (active) | 8.77% | 75.4%
COc1ccc(OCC(=O)N2CCN(C(=O)c3cccc4ccccc34)CC2)cc1 | -1.2% (inactive) | 2% | -3.25%
Clc1ccc2[nH]c3c(NCCCN4CCOCC4)ncnc3c2c1 | 97.5% (active) | 33% | 90%
O=C(CCN1CCc2ccccc2CC1)c1ccc2c(c1)OCCO2 | 18.3% (inactive) | 1.32% | 14.1%
CN1CCN(c2ncnc3c2[nH]c2ccc(F)cc23)CC1 | 64.5% (inactive) | 2.81% | 10%
CCN(CC)CCNc1ncnc2c1[nH]c1ccc(OC)cc12 | 68.1% (inactive) | 4.62% | 44%
Cc1[nH]c2ccc3c(ncn3CCC#N)c2c1C | 3.78% (inactive) | 1.79% | 2.93%
Cc1ccc2nc(NCc3ccccc3)[nH]c2c1 | 87.6% (inactive) | 19.4% | 67.4%
C=CCn1c(-c2ccccc2)n[nH]c1=S | -21.6% (inactive) | 2.91% | -24.2%
CC1CN(C2CCN(C(=O)COc3ccccc3)CC2)CC(C)O1 (configuration not stated) | -1.5% (inactive) | 2.3% | -3.33%
CCN(CC)c1ccc2cc(-c3nnc(-c4ccncc4)o3)c(=O)oc2c1 | 100% (active) | 1.36% | -8.56%
c1ccc2c(c1)[nH]c1c(N3CCSCC3)ncnc12 | 57.5% (inactive) | 0.5% | 9.84%
Cc1ccc(-c2nn(C)c(=O)c3ccccc23)cc1CNC(=O)CSc1nc2ccccc2o1 | -7.38% (inactive) | 1% | -4.16%
O=c1/c(=C/c2ccccn2)sc2n1CN(c1ccccc1)CN=2 | 1.6% (inactive) | 16.2% | 3.13%
Cc1c(N=Cc2c(O)n(C3CCCCC3)c(=O)[nH]c2=O)c(=O)n(-c2ccccc2)n1C | -40.9% (inactive) | 2.12% | -6.25%
C=CCOC(=O)C1=C(C)NC(SCC(=O)Nc2ccc(C)c(Cl)c2)=C(C#N)C1c1ccco1 (configuration not stated) | 91.3% (active) | 8.14% | 45.8%
CN=C1c2cc3c(Br)c(OC)ccc3n2CCN1C | 13.5% (inactive) | 1.37% | 20.4%
Cc1c(O)c(CN2CCCC(C)C2)cc2c3c(c(=O)oc12)CCC3 (configuration not stated) | -14.5% (inactive) | 1.69% | -14.7%
COC(=O)c1ccc(Nc2cc(C)nc(-c3ccccc3O)n2)cc1 | 12.1% (inactive) | 10.7% | 23%
Cc1ccc(NC(=O)c2cc(N3CCOCC3)nc3ccccc23)cc1 | 52% (inactive) | 7.65% | 31.6%

Structure (SMILES) | growth inhibition | condensed nuclei | growth inhibition [1]
CCOc1ccc(C2C(C(=O)c3ccc(C)o3)=C(O)C(=O)N2CCCN(CC)CC)cc1 (configuration not stated) | 17% (inactive) | 1.26% | 0.35%
CN(C)CCCN1c2ccccc2Sc2ccc(C(F)(F)F)cc21 | 93.8% (active) | 30.8% | 
Nc1ccc(Cl)cc1/C(=N/O)c1ccccc1 | 33.8% (inactive) | 3.59% | -14.5%
COC(=O)Nc1nc2ccc(C(=O)c3ccccc3)cc2[nH]1 | 86.4% (inactive) | 34.6% | 
N#Cc1c(NCCN)nc(NCc2ccccc2)c2c1CCN(Cc1ccccc1)C2 | 93.1% (active) | 30.8% | 87.7%
CC(C)(C)C1CCC2(CC1)C(C#N)=C(SCC(=O)Nc1ccccc1)NC(=O)C2C#N (configuration not stated) | 91.4% (active) | 2.13% | 71.8%
N=c1c2c(-c3ccccc3)c(-c3ccccc3)n(Cc3ccccc3)c2ncn1CCCn1ccnc1 | 99.7% (active) | 41.1% | 97.2%
Cc1ccc(CNC(=O)c2cc3c(=O)n4ccccc4nc3n(Cc3ccco3)c2=N)cc1 | 38.7% (inactive) | 1.03% | 10.6%
COC(=O)CSc1nc2sc3c(c2c(=O)n1C1CCCCC1)CCN(C)C3 | 31.7% (inactive) | 4.17% | -21.3%
C=CCOC(=O)C1=C(C)NC(SCC(=O)N(CC)CC)=C(C#N)C1c1ccco1 (configuration not stated) | -28.4% (inactive) | 2.96% | -41.1%
COc1cccc(C(=O)NCC(=O)n2nc(C)cc2C)c1 | -2.19% (inactive) | 2.14% | -15.9%
CCOC(=O)Oc1ccc2c(c1)C(C)=CC(C)(C)N2C(=O)OCC | 44.5% (inactive) | 1.63% | 33.4%
CCOc1ccc2nc(SCC(=O)Nc3ncccn3)[nH]c2c1 | -11.5% (inactive) | 3.9% | 0%
N#CC1=C(SCC(=O)c2ccccc2)NC2=C(C(=O)CCC2)C1c1ccco1 (configuration not stated) | 94.2% (active) | 25.7% | 71.1%
Fc1ccc(-c2cnc[nH]2)cc1 | 7.2% (inactive) | 1.71% | -20.5%
COCCNC(=O)c1c(N)n(CCC2=CCCCC2)c2nc3ccccc3nc12 | 39.4% (inactive) | 2.68% | 20.4%
COc1cccc2c(=O)c(SC(F)(F)C(F)C(F)(F)F)c(C)[nH]c12 (configuration not stated) | 91.7% (active) | 11.3% | 63.5%
O=C(O)CC(C(=O)N(c1ccccc1)c1ccccc1)N1CCOCC1 (configuration not stated) | -4.04% (inactive) | 1.81% | -10.5%
C#CCSC1=C(C#N)C(c2cccs2)C(C(=O)OCC)=C(C)N1 (configuration not stated) | -11.7% (inactive) | 1.95% | -5.67%
COC(=O)c1ccc(C2NC(C(=O)O)CS2)cc1 (configuration not stated) | 16% (inactive) | 1.25% | -10.7%
CCCc1cc(NCCCCO)n2c(nc3ccccc32)c1C#N | 41.5% (inactive) | 2.71% | 6.57%
CCOC(=O)c1sc2c(c1C)c(=O)c(C(=O)OCC)cn2CC | -35.2% (inactive) | 0.84% | -21.7%
CCN(CC)CCOC(=O)C1(c2ccc(OC)c(OC)c2)CCCC1 | -76.7% (inactive) | 1.64% | -5.14%
CCN1CCc2c(C#N)c(NCc3ccccc3)nc(NCCO)c2C1 | -5.72% (inactive) | 1.53% | 1.65%
Cc1ccc2[nH]c3c(N4CCN(Cc5ccccc5)CC4)ncnc3c2c1 | 16% (inactive) | 2.02% | -1.83%
CCCc1nnc(NC(=O)c2c(O)c3c([nH]c2=O)CCCC3)s1 | -9.28% (inactive) | 7.28% | -32.6%
